Laboratory results taken from PubChem BioAssay (NCATS).
Results filed as inconclusive are left out. Values without a mark were called inactive. Active and inactive are the calls of the source. Calls come from the whole dose curve.

Assay: Primary qHTS for Vero E6 cytotoxicity: counterscreen for inhibitors of SARS-S pseudo-typed particle cell entry (AID 1479150)
Conditions: cell viability; series mostly up to 57.1 µM; activity change, negative = cytotoxicity: at the top concentration
% is set by controls: 0 for no effect and ±100 for the full control effect.

SMILES	outcome	activity change, negative = cytotoxicity [%]
O=C(CS(=O)Cc1ccco1)NC/C=C\COc1cc(CN2CCCCC2)ccn1 (configuration not stated)	inactive	–
NCCNCCNCCN	inactive	–
CC(=O)Oc1cccc(O)c1	inactive	–
COc1ccc(C2C(=O)c3ccccc3C2=O)cc1	–	2.83
CCCCC(O)/C=C(C)/C=C/C=C/C(=O)N1CCCC1=O (configuration not stated)	–	-7.71
NC(N)=Nc1nc(CSCC/C(N)=N/S(N)(=O)=O)cs1	inactive	–
Nc1ccc(C(=O)O)cc1	–	-2.44
CC(=O)[C@@]1(O)CC[C@H]2[C@@H]3C[C@H](C)C4=CC(=O)C=C[C@]4(C)[C@@]3(F)[C@@H](O)C[C@@]21C	inactive	–
O=C(O)Cc1cccc(-c2cc(CCCCCCc3ccc(O[C@H]4O[C@H](CO)[C@@H](O)[C@H](O)[C@@H]4O)c(-c4cccc(CC(=O)O)c4)c3)ccc2O[C@H]2O[C@H](CO)[C@@H](O)[C@H](O)[C@@H]2O)c1	inactive [at 0.573 µM]	–
Clc1cccc(C(c2ccc3nc[nH]c3c2)n2ccnc2)c1 (configuration not stated)	–	-11.2
CC(=O)OC(C)C[N+](C)(C)C (configuration not stated)	–	2.69
CC(=O)OCC(COC(C)=O)OC(C)=O	–	2
NC(=O)NC1NC(=O)NC1=O (configuration not stated)	–	-5.36
Nc1c(I)cc(I)c(C(=O)N(CCC(=O)O)c2ccccc2)c1I	–	-10.2
COc1cc(/C=C/C(=O)O[C@H]2CC[C@]34C[C@]35CC[C@]3(C)[C@@H]([C@H](C)CCC=C(C)C)CC[C@@]3(C)[C@@H]5CC[C@H]4C2(C)C)ccc1O	–	4.51
O=c1[nH]c(=O)n([C@H]2O[C@H](CO)[C@@H](O)[C@@H]2O)cc1/C=C\Br	inactive	–
O=C(O)/C=C\C(=O)O	inactive	–
